Data taken from PubChem BioAssay AID615 (Sanford-Burnham Center for Chemical Genomics, 2007).
Out of some 21,000 compounds screened, fewer than 10 were called active.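 The calls were made as follows: active = inhibition above 50% at the 20 µM single-dose screen; inactive = the rest.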 The list is a sample of the results.

Molecular target: Alkaline phosphatase, tissue-nonspecific isozyme (Homo sapiens) (UniProt P05186)
Test: human TNAP enzyme inhibitors, primary screen, biochemical, colorimetric, p-nitrophenol readout (AID 615);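 also: 0% = DMSO only wells and 100% = 1 mM levamisole wells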
Details: purified TNAP, pNPP hydrolysis, absorbance 405 nm; at 20 µM; hits give high values

Sequence of Alkaline phosphatase, tissue-nonspecific isozyme (Homo sapiens) (P05186 whole entry, looked up): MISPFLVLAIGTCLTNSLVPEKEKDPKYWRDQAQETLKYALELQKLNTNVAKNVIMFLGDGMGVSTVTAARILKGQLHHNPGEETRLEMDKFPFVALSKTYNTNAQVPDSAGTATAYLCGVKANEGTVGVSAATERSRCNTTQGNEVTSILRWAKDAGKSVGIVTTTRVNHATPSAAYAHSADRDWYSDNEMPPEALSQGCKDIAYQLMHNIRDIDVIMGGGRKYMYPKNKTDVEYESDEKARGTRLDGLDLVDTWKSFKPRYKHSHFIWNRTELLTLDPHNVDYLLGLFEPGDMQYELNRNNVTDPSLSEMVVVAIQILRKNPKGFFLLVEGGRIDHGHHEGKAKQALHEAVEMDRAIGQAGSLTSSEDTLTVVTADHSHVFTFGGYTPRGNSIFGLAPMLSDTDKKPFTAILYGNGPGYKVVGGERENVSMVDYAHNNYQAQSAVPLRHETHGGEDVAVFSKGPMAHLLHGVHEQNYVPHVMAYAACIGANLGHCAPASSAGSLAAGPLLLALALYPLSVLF

inhibition, inactive:
COC(=O)c1ccccc1NC(=O)CN(Cc1ccccc1)S(C)(=O)=O 6%
CCCc1nc2ccccc2c(C(=O)OCc2nnc(-c3cc(OC)c(OC)c(OC)c3)o2)c1CC 1.2%
CCOC(=O)c1cc2occc2n1CC(=O)NC1CCC(C)CC1 (configuration not stated) 5.1%
CCOc1cccc(=O)c2c(C)n(CC3CCCO3)c(C)c12 (configuration not stated) -12.4%
O=C(NC1CC2CCCC(C1)N2C(=O)N1CCCCC1)C1CCCCC1 (configuration not stated) 4.8%
CCOC(=O)C1C(=O)NC(N2CCN(c3ccccc3)CC2)=NC1c1ccco1 (configuration not stated) 2.1%
CCN(Cc1cc2cc(C)ccc2[nH]c1=O)S(=O)(=O)c1ccccc1 6.4%
O=C(NCCCCO)C(F)(F)C(F)(F)C(F)(F)C(=O)NCCCCO 4.2%
Cc1cc(N2C(=O)C(=O)/C(=C(/O)c3ccccc3)C2c2cccc(Br)c2)no1 (configuration not stated) 0.9%
CN(c1nc2ccccc2n2c(-c3ccco3)nnc12)S(=O)(=O)c1ccccc1 4.7%
CC(=O)c1cccc(NC(=O)N2CCCC2C(=O)NCCC(C)C)c1 (configuration not stated) 7.2%
Cc1ccc(F)cc1NC(=O)c1cccc(N(C)C)c1 5%
CC1=C2C(=O)OC(c3ccoc3)C2(C)CCC1 (configuration not stated) 0%
CCOC(=O)CSc1nnc(-c2ccco2)n1C 3%
Cc1ccc(C(=O)OCC(=O)NCc2ccc3c(c2)OCO3)s1 3.6%
Cc1ccc(S(=O)(=O)N2CCC(C(=O)OCC(=O)N3CC(=O)Nc4ccccc43)CC2)cc1 5.7%
CCCCCNC(=O)Cc1ccc(OC)cc1 2.1%
Cc1nc(NCc2ccccc2)c(C(N)=O)c2c1COC(C)(C)C2 3%
CC(=O)N(Cc1cccs1)C1CCOC(C)(C)C1 (configuration not stated) 2.9%
CSc1nc(O)c(Cc2ccccc2)c(=O)[nH]1 0.9%
CC(C)C(NC(=O)c1cccc(S(=O)(=O)N2CCOCC2)c1)C(=O)NCCc1ccccn1 (configuration not stated) 4.3%
CSCCC1NC2(C(=O)Nc3ccc(Cl)cc32)[C@@H]2C(=O)N(C3CCCC3)C(=O)[C@H]12 (some centres not stated) 7.3%
Cc1cnc(NC(=O)CSc2nnc(-c3ccc(Cl)cc3Cl)n2N)s1 -1.5%
COc1ccc(-c2c3c(=O)n(C)c(=O)n(C)c3cn2NC(C)=O)cc1 3.2%
CCSC1=C(C#N)C(=O)n2c1cc1c2CCCC1 1.7%
Cc1cc(C(=O)N2CCN(c3ccccn3)CC2)c(C)o1 6%
COc1cccc(-c2nnc(N(C)C(=O)c3ccno3)s2)c1 2.3%
